Screening results as filed in PubChem BioAssay.
TDP1 cell CPT: qHTS for Inhibitors of human tyrosyl-DNA phosphodiesterase 1 (TDP1): qHTS in cells in presence of CPT; chicken DT40 Tdp1-/-;hTDP1 cells + 20 nM CPT, ATP luminescence, 48 h; Potency, µM (titrated, usually from 46.2 µM), actives largely listed as inhibitors; hit rate 12% among 420,000; AID 686979, 2013; further: nearly all actives have a fitted effect of over 55% in size
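Chicken DT40 Tdp1-/- cells complemented with human TDP1, 400 cells/well, exposed to compounds plus 20 nM camptothecin for at least 48 h at 37 C; viability read as ATP content by CellTiter-Glo luminescence.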
TGFb inhibitor: qHTS for Inhibitors of TGF-b; HepG2 CAGA-GFP TGF-b/SMAD3 reporter, GFP fluorescence, 18 h; TGF-beta stimulated, 500 pg/mL final; Potency, µM (top dose mostly 46.1 µM), usual class: inhibitors; hit rate 1.2% among 410,000; AID 588855, 2011; further: nearly all actives have a fitted effect of over 65% in size
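Inhibition was scored as loss of TGF-beta-induced (500 pg/mL final, 18 hours, 37 degrees C) GFP in HEPG2 cells carrying a CAGA-GFP reporter, in DMEM with 1% FBS. Well GFP was summed per cell; Activity was normalised to unstimulated and stimulated DMSO wells, then concentration-response fitting.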
TDP1 cell noCPT: qHTS for Inhibitors of human tyrosyl-DNA phosphodiesterase 1 (TDP1): qHTS in cells in absence of CPT; DT40 Tdp1-/- hTDP1 cells, no CPT, ATP luminescence, 48 h; Potency, µM (titrated, usually from 46.2 µM), actives largely listed as inhibitors; hit rate 15% among 420,000; AID 686978, 2013; further: nearly all actives have a fitted effect of over 55% in size
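Camptothecin absent (DMSO only). Human TDP1-complemented DT40 knockout cells, 400 cells/well, 37 °C for minimum 48 hr; ATP measured via CellTiter-Glo, 30 min dark incubation, luminescence.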
S2 tox: Viability Counterscreen for Primary qHTS for Inhibitors of ATXN expression; S2 cells (HEK-293 line with an ATXN2-luciferase reporter) viability, CellTiter-Fluor protease fluorescence, 24 h; Potency, µM (top dose mostly 56.7 µM), actives largely listed as cytotoxic; hit rate 0.49% among 400,000; AID 651635, 2014; further: nearly all actives have a fitted effect of over 40% in size
ATXN2 expr inh: Primary qHTS for Inhibitors of ATXN expression | HEK-293 ATXN2-luciferase reporter, luminescence, 24 h | Potency, µM (series often up to 57 µM), hits mostly inhibitors | hit rate 0.72% among 360,000; further: nearly all actives have a fitted effect of over 55% in size
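ATXN2-luciferase reporter cells (luciferase flanked by upstream and downstream ATXN2 gene portions) were treated 24 h at 37 °C with compounds at up to 57 uM. SteadyGlo luminescence gave expression; GF-AFC fluorescence gave viability.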
HepG2 tox: qHTS for Inhibitors of TGF-b: Cytotox Counterscreen. HepG2 CAGA-GFP viability, ATP luminescence, 18 h. Potency, µM (series often up to 46.1 µM), most hits filed as cytotoxic. hit rate 0.76% among 410,000. AID 588856, 2011
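CellTiter-Glo luminescence gave cytotoxicity after 18 hours at 37 degrees C. The cells were HepG2 CAGA-GFP in 1% FBS DMEM, stimulated with 500 pg/mL TGF-beta after compound addition. %Activity was normalised to no-cell wells (complete cell-killing) and DMSO (no toxicity), and curves were fitted and classified.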
Each line names hits and unclear results; the compound was inactive in the other large screens; ! = a repeat was not active. Sampled rows, rich in hits. Any-hit rate of the full collection: about 17%. The call rests on the fitted dose curve; in most records, active means well fitted curve in the direction sought with a large enough effect; inconclusive means small, poorly fitted or top-dose-only effect, or another doubt; inactive means no such curve, though single readings can be large; an effect the other way counts as inactive or inconclusive.

COc1cc2c(cc1OC)CN(C(=O)/C=C/c1cccs1)CC2	TDP1 cell CPT 1.5µM, TDP1 cell noCPT 1µM, S2 tox inconclusive, ATXN2 expr inh inconclusive
COc1ccc(-n2c(C)cc(C(=O)COC(=O)Cn3cnc4ccccc43)c2C)cc1	TDP1 cell CPT 16µM, TDP1 cell noCPT 18µM
CN(C)C(CNC(=O)c1cc(S(=O)(=O)N(C)c2ccc(F)cc2)ccc1Cl)c1cccs1 (stereo not drawn)	TDP1 cell CPT 5.8µM, TDP1 cell noCPT 5.8µM
O=C(c1ccccc1)C1OC1C(=O)c1ccccc1 (stereo not drawn)	TDP1 cell CPT 4.11µM, TGFb inhibitor inconclusive, TDP1 cell noCPT 6.51µM, S2 tox inconclusive
CC(C)CC(NC(=O)c1ccc(Cl)cc1)C(=O)OCC(=O)c1ccc2c(c1)NC(=O)CO2 (stereo not drawn)	TDP1 cell CPT 12µM, TGFb inhibitor 11µM, TDP1 cell noCPT 12µM, S2 tox 22µM, ATXN2 expr inh 25µM, HepG2 tox 3.2µM
CCOC(=O)c1nnn(-c2nonc2N)c1-c1ccc(OCC)cc1	none
Cc1cc(Cn2nc(C(=O)NCC3CC3)cc2-c2ccccc2)on1	TGFb inhibitor inconclusive, TDP1 cell noCPT inconclusive
COc1ccc(C2C(C#N)C(C#N)N3CCCN23)cc1 (stereo not drawn)	none
O=C(NC(=S)Nc1ccc(-c2ccccc2)cc1)c1ccccc1	TDP1 cell noCPT inconclusive
Cc1cccc(CSc2nc(=O)c3c(n2C)NC(=O)CC3c2cc(F)cc(F)c2)c1 (stereo not drawn)	TDP1 cell CPT 9.2µM, TDP1 cell noCPT 6.5µM
O=S(=O)(c1ccccc1)N1N=C(c2cccs2)CC1c1ccc(F)cc1 (stereo not drawn)	TDP1 cell CPT inconclusive, TDP1 cell noCPT inconclusive
COc1ccc(CNC(=O)CSc2nnnn2-c2ccc(O)cc2)cc1	TDP1 cell CPT inconclusive, TDP1 cell noCPT inconclusive
Cc1ccc(SCc2nc3ccccc3n2CC(=O)Nc2ccc(Cl)cc2)cc1	TDP1 cell CPT 21µM, TGFb inhibitor inconclusive, TDP1 cell noCPT inconclusive
CCOC(=O)c1cc(OC(C)=O)c2ccc(OC)c(OC)c2c1	TDP1 cell CPT inconclusive, TDP1 cell noCPT 23µM (no result: ATXN2 expr inh)
COc1cc(CCC(=O)O)on1	none (no result: ATXN2 expr inh)
COc1ccccc1NC(=O)CN1CCN(c2ccccc2OC)CC1	TDP1 cell noCPT inconclusive (no result: ATXN2 expr inh)
CCc1ccc(CN(Cc2ccco2)c2cnc(S(C)(=O)=O)nc2C(=O)Nc2c(C)cccc2C)cc1	TDP1 cell CPT 16µM, TGFb inhibitor inconclusive, TDP1 cell noCPT 18µM
CC(C)c1ccc(CN(Cc2ccco2)c2cnc(S(C)(=O)=O)nc2C(=O)Nc2ccc(F)cc2)cc1	TDP1 cell CPT inconclusive, TGFb inhibitor inconclusive, TDP1 cell noCPT 20.6µM
Cc1ccc(C)c(CSc2nnc(C)c(=O)n2N)c1	none
O=C(Nc1ccc2nc(SCC(=O)N3CCCc4ccccc43)sc2c1)c1ccccc1	TDP1 cell CPT 21µM, TDP1 cell noCPT 18µM (no result: S2 tox, ATXN2 expr inh)
CCOC(=O)c1c(C)oc2c1c1c(c3ccccc32)OCN(Cc2cccnc2)C1	TDP1 cell CPT inconclusive, TDP1 cell noCPT inconclusive
COc1cccc(S(=O)(=O)N(C)C[C@H]2OCc3cnnn3CCCC(=O)N([C@H](C)CO)C[C@H]2C)c1	HepG2 tox 17.8µM
COc1cc2[nH]c(=S)nc(NCc3cccs3)c2cc1OC	TDP1 cell noCPT 23.1µM
O=C1COc2ccc(C(=O)COC(=O)CCSc3ccccc3)cc2N1	none (no result: ATXN2 expr inh)
COc1cccc(/C=C2/Sc3ccc(C(=O)NCCCN4CCCC4)cc3NC2=O)c1	TDP1 cell CPT 18µM, TGFb inhibitor inconclusive, TDP1 cell noCPT 21µM, S2 tox inconclusive (no result: ATXN2 expr inh)
CC(=O)OC1C=C[C@]2(C)C(CC(OC(C)=O)[C@@]3(C)C4=CC(=O)OC(c5ccoc5)[C@]4(C)CCC23)C1(C)C (stereo partly drawn)	TDP1 cell CPT inconclusive, TDP1 cell noCPT 21µM (no result: TGFb inhibitor, S2 tox, ATXN2 expr inh, HepG2 tox)
COc1ccc(NC(=O)COCc2cc(-c3ccco3)on2)cc1Cl	TDP1 cell CPT inconclusive (no result: S2 tox, ATXN2 expr inh)
CCOC(=O)c1ccc(NC(=O)CSc2ccc(-c3ccccn3)nn2)cc1	TDP1 cell CPT 21µM, TDP1 cell noCPT 18µM, ATXN2 expr inh inconclusive
COc1ccc(NC(=O)CSc2ccc(-c3sc(C)nc3C)nn2)cc1OC	TDP1 cell CPT inconclusive, TDP1 cell noCPT 8.2µM
Cc1cc(C)nc(-n2nc(C)cc2NC(=O)c2cccc(S(=O)(=O)N(C)C)c2)n1	none
O=C(NCCc1ccc(C(F)(F)F)cc1)C1CC(=O)N(c2ccc3c(c2)OCCO3)C1 (stereo not drawn)	TDP1 cell CPT inconclusive, TDP1 cell noCPT 20.6µM
O=C(CN(C(=O)CNS(=O)(=O)c1ccc(F)cc1)c1ccc(F)cc1)NCc1ccco1	none
COCCn1cnc2c(c1=O)c1nc3ccccc3nc1n2/N=C/c1ccco1	TDP1 cell CPT inconclusive, TDP1 cell noCPT inconclusive, ATXN2 expr inh inconclusive
CC(C)NC(=S)N/N=C/C1=CCC2CC1C2(C)C (stereo not drawn)	TDP1 cell CPT inconclusive, TGFb inhibitor inconclusive, TDP1 cell noCPT inconclusive
Cc1ccccc1-c1ccc2c(c1)O[C@@H](CN(C)C(=O)Nc1ccc(C(F)(F)F)cc1)[C@H](C)CN([C@@H](C)CO)S2(=O)=O	TDP1 cell CPT 20.6µM, TGFb inhibitor inconclusive, TDP1 cell noCPT 13µM, S2 tox inconclusive, ATXN2 expr inh inconclusive
CC(C)C1C(=O)N(Cc2cn(CC3CCCCC3)nn2)CCS(=O)(=O)N1Cc1ccc(-c2ccccc2)cc1 (stereo not drawn)	TDP1 cell CPT 13µM, TGFb inhibitor inconclusive, TDP1 cell noCPT 4.1µM, S2 tox inconclusive
CCOC(=O)N1CCN(Cc2nc3cc(NC(=O)c4ccc(F)cc4)ccc3n2C(C)C)CC1	TDP1 cell CPT 0.92µM, TDP1 cell noCPT 1.03µM (no result: S2 tox, ATXN2 expr inh)
C[C@@H]1CN([C@@H](C)CO)C(=O)CCCn2nncc2CO[C@@H]1CN(C)S(=O)(=O)c1ccc(Oc2ccccc2)nc1	TDP1 cell CPT inconclusive, TDP1 cell noCPT inconclusive
CCN1C(=O)[C@H]2[C@@H](c3ccc(C(F)(F)F)cc3)N[C@]3(CCCN(Cc4cccn4C)C3=O)[C@H]2C1=O	TDP1 cell CPT inconclusive, TGFb inhibitor inconclusive, TDP1 cell noCPT inconclusive, S2 tox inconclusive
CC(C)CN1CCc2nc(Nc3ccc(F)cc3F)ncc2C1	TDP1 cell noCPT inconclusive
